# In all, about 33,000 sequences were measured (“E-score (-0.5 to 0.5)”: median about -0.012, highest 2% from about 0.29 on). The full list was thinned out, with the highest values kept by preference.
# Target: T1, Ybr033w (UniProt P38073)
# T1 sequence: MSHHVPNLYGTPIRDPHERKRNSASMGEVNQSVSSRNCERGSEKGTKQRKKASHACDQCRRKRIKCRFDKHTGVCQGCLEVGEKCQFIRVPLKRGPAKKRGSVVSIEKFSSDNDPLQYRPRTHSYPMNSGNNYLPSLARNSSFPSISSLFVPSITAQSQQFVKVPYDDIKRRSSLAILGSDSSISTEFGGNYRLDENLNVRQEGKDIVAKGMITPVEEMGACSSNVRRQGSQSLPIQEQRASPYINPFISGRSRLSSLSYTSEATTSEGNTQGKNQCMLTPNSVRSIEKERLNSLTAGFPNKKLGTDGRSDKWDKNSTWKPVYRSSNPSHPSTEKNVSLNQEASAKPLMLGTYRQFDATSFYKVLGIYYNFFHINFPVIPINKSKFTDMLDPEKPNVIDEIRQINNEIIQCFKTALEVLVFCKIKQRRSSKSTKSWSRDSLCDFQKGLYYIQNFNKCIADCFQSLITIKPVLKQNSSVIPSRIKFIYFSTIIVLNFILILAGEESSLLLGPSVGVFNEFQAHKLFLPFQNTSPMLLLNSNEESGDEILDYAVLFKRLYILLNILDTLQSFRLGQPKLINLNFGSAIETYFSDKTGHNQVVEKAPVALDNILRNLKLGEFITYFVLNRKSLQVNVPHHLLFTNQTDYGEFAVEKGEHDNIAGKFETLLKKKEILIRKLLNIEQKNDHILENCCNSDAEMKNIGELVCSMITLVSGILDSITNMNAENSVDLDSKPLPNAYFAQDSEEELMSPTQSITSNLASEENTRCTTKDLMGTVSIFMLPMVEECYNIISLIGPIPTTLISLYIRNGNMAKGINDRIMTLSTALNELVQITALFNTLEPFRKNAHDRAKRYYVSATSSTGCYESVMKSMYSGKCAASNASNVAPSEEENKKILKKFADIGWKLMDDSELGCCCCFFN
# Assay: PBM E-score (8-mer binding enrichment) (E-score (-0.5 to 0.5)); higher = stronger / more preferred TF binding
# Settings: protein concentration: 200 nM; construct: GST-full length
# Procedure: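 Universal 'all 10-mer' protein binding microarrays (Agilent AMADID 015681) probed with GST-tagged S. cerevisiae TFs (full-length or DBD) made by in vitro transcription/translation (PURExpress), about 100-200 nM. Bound TF was detected with fluorescent anti-GST. Each ungapped 8-mer (which stands for itself and its reverse complement) is scored by the PBM enrichment score (E-score), a modified Wilcoxon-Mann-Whitney statistic from -0.5 to +0.5, computed with the Universal PBM Analysis Suite. Scale: above 0.35 generally sequence-specific binding.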
row,Sequence,PBM E-score
1,AATCGTCA,-0.0213
2,CTCTGGCC,-0.15
3,ATCGAAAT,0.119
4,CTCCGGAA,0.22
5,AGGATGCA,-0.0489
6,CGGACACA,-0.152
7,AAATTGAC,0.108
8,GGAATAAA,0.296
9,CCGGAACC,-0.16
10,AATAAATA,0.378
11,GTAAACAA,0.298
12,ACCAAGTC,0.139
13,ACCTTGAA,0.102
14,AGTTGGAC,-0.0273
15,AATAAAGT,0.265
16,AAATAAAT,0.298
17,CAATAATA,0.292
18,TAAACTAA,0.271
19,AAATAATC,0.341
20,TATACAAA,0.356
21,CAAATAGG,0.00709
22,AATTTTTC,0.31
23,CAAACTTA,0.191
24,ATATCCAC,0.145
25,TTCGCAAA,0.225
26,ACCATCGG,-0.118

row,Sequence,PBM E-score
1,AATATAAT,0.236
2,AGAAGAAC,0.171
3,CCGCTAAC,-0.0857
4,ATATCTTC,0.218
5,CGATTGGC,-0.0233
6,GGGATTAA,0.411
7,GCGGATGA,0.0612
8,CCTTGGGA,0.021
9,CATCGAGC,-0.0235
10,GAGCAAAA,0.0833
11,ACTATTAC,0.134
12,ATTTAGGC,0.117
13,TCGATACA,0.298
14,GCGGATAA,0.416
15,AGGAAAAT,0.379
16,ATTTTCCA,0.361
17,AGAACAAG,0.212
18,TCTCCAGA,-0.189
19,AATTAACT,0.219
20,ATCTACTA,0.324
21,ACGTACGA,-0.182
22,CCTCTGCG,-0.252
23,CAGGCGGA,0.122
24,ACAACTGT,0.106
25,AAAATGAT,0.369
26,AAAGTTGT,0.302

row,Sequence,PBM E-score
1,ACCAGCAC,-0.0392
2,TAGATAAA,0.341
3,GACAGCAC,-0.00022
4,AATTGCCT,0.0818
5,GGGATAGA,-0.196
6,TTACCTAA,0.156
7,ACTTACCA,0.0956
8,CGGGTAGA,-0.0322
9,TGGAGAAA,0.133
10,GACTAATC,0.0103
11,GAATAATA,0.395
12,AAGCAAGG,-0.0139
13,CCTTGAAA,0.0714
14,CGAAAATC,0.222
15,CAGCAAAC,-0.0765
16,ACCCAGGC,-0.0962
17,AATAAATG,0.194
18,CTTCGGAA,0.243
19,CATAGTTC,-0.0864
20,ACACACAT,0.117
21,AAATTCAA,0.288
22,ATTCAACG,0.114
23,CACTACTA,0.094
24,AGGATTAC,0.106
25,GTAATATA,0.299
26,GTAATTTA,0.218

row,Sequence,PBM E-score
1,ACAGCCCG,-0.175
2,AGAATTTC,0.0968
3,AAGATTAC,0.101
4,AAGTAATA,0.0769
5,ATATATCC,0.372
6,GGGTGAGA,-0.224
7,AAAAATCC,0.287
8,ATGGAAAG,0.122
9,GAAAGTAC,0.0791
10,CTGGATTA,0.309
11,AGGCGAGC,-0.174
12,GGCAGCCA,-0.0547
13,CAAAAAAG,0.261
14,AAGTTATG,0.206
15,ACCATCAA,0.137
16,CGAGAGAC,-0.188
17,ATTATGTC,0.17
18,CGAATTAA,0.112
19,GGACCACA,-0.00774
20,ACACCTGA,-0.0619
21,TCCATCAA,0.312
22,TCGGAACA,0.387
23,ATTATGTG,0.11
24,GAACTTCC,0.16
25,AACTTAAT,0.314
26,CGATACAA,0.165

row,Sequence,PBM E-score
1,GCGGAACA,0.265
2,CTACATAA,0.0125
3,TCAGAAAA,0.0198
4,AACTAATT,0.293
5,ATATAAAT,0.34
6,GAAAAAGC,0.239
7,AGTCGACT,0.204
8,AAACGCAG,-0.0761
9,GACGGTTA,-0.192
10,GATAATGC,0.115
11,GAAAATAA,0.304
12,TATATAAA,0.282
13,CAAAATTA,0.182
14,AGATGAAA,0.0735
15,ATATATAA,0.332
16,ACCTGAAC,-0.219
17,AAAATAAA,0.319
18,TCACTGGA,0.00252
19,GAGAGATC,-0.00339
20,ACTTTAGG,-0.0326
21,GACTTTAC,0.03
22,AAATGTTG,-0.0479
23,ATTGGTGC,0.0298
24,GTAAACAC,0.0587
25,AAAGTTCC,0.132
26,AAGAATGC,0.142

row,Sequence,PBM E-score
1,AAAATATG,0.299
2,AGCTAGAG,-0.0778
3,CATTGGGC,-0.222
4,ATAAGGAC,-0.0427
5,TAGGAAAA,0.229
6,TAATAGAA,0.198
7,AAAATCAT,0.31
8,TAAACTTA,0.166
9,CATGATTC,-0.131
10,GAGGAAAA,0.199
11,CAGTCTAG,-0.137
12,AGATACAA,0.292
13,TACTGGCA,-0.0764
14,ATATTGTC,0.215
15,AATCTTAC,0.137
16,GAACGGAA,0.0333
17,CATTTCGG,-0.0324
18,CCGGAAGC,0.0751
19,AGAACAAC,0.0473
20,GGAAAAGA,0.0452
21,AAGCGCAG,0.127
22,CGAGGCAC,-0.109
23,CTATGATA,0.113
24,AGAACGTA,0.0159
25,ACCAGCAT,0.0255
26,ATAGGTGG,-0.108

row,Sequence,PBM E-score
1,AACTAAAG,0.231
2,ACTACTGG,0.017
3,ACATGTTG,0.244
4,CACCTATA,0.0106
5,ATTACAGC,-0.21
6,AGCAATGA,0.13
7,ACGGGCAT,-0.108
8,AAGTTAAT,0.315
9,CTATATTC,0.215
10,AAATTTGT,0.303
11,CAAAAATA,0.316
12,AGGATTAG,0.161
13,CTGGAAAG,-0.189
14,ACGACCAT,-0.108
15,AATATTCT,0.248
16,CTGCACCC,-0.204
17,TGATTAAA,0.27
18,AAAATAAG,0.207
19,ATTATTAC,0.343
20,AATTAATT,0.214
21,AATATTGC,0.223
22,AAGATAAC,0.0702
23,AGTAGATC,0.164
24,ATACAAAG,0.298
25,CATGTAAG,-0.0133
26,AAATTCAG,0.204

row,Sequence,PBM E-score
1,ATTAATAA,0.302
2,ATCATGAC,0.0647
3,ACGGCTTG,-0.0473
4,AAATCGGC,-0.158
5,CCACGCTC,-0.126
6,ACATTGCG,0.0729
7,TCGATTAA,0.288
8,GCTATTAC,-0.0504
9,AAACGGAC,-0.102
10,AAAGAGAC,-0.0019
11,TATAAATA,0.289
12,GTTAATAA,0.329
13,TAATCTAA,0.236
14,AGTCACAT,0.0586
15,AGGATTCA,0.114
16,GGTTAAAA,0.0924
17,AGGAAGAT,0.323
18,ACCGGAAA,0.151
19,AACAAATC,0.315
20,ACGCATTG,-0.0453
21,CTCGTGGC,-0.173
22,CCATTTAG,-0.056
23,ACAGCCTG,-0.0521
24,GCATCGCC,-0.17
25,AGCTCTGG,-0.197
26,CGTGGTTA,-0.0128

row,Sequence,PBM E-score
1,AAACTTCC,0.068
2,CTTGCTGA,0.0188
3,AACTTAAA,0.237
4,CATTGAAG,-0.0671
5,AGCTTGCC,-0.231
6,TAAGCAAA,0.179
7,CACCGACG,-0.0189
8,AAATCGCT,-0.173
9,CAGTTATA,0.074
10,ACCTGCGG,-0.146
11,AGTATTTG,0.159
12,AAGGAAAA,0.398
13,CATTCGCG,0.0443
14,AAATAAGC,0.0677
15,GTTCGAAC,0.209
16,TAGGTGCA,-0.0741
17,AGTATTCA,0.142
18,CCGGAAGA,0.404
19,AATAAAAT,0.304
20,ATATAAAA,0.242
21,CCGCTGCC,-0.418
